# Hit rate of the full screen: of about 360,000 compounds, about 7,300 (2%) were called active. The sample holds actives, similar compounds and a random draw of the others, so the mix is not that of the screen. Cut-off read from the data, not from the text of the source: active = inhibition above about 50%; inactive = the rest.
# Test: blockers of TWEAK-induced Fn14 reporter activity – luciferase reporter cells, uHTS, primary screen (AID 1159606)
# Conditions: TWEAK-stimulated Fn14 reporter cells, luciferase luminescence, 8 h; at 10 µM; stronger effect = higher value
row,SMILES,inhibition
1,CCOC(=O)C1CCCN(C(=O)c2cc(-c3cccs3)oc2C)CC1 (centres undefined),31.6% (inactive)
2,Cc1c(NC(=O)c2coc(=O)c(Br)c2)c(=O)n(-c2ccccc2)n1C,65.9% (active)
3,CSc1ccccc1NC(=O)COC(=O)CCCOc1ccc(C)cc1,-5.19% (inactive)
4,COCCCn1cc(CN2CC(N(C)C)CS2(=O)=O)nn1 (centres undefined),20.9% (inactive)
5,CC(=O)c1ccc(N2CCN(C(=O)CCc3ccccc3)CC2)cc1,-0.25% (inactive)
6,Cc1ccc(NC(=O)Cc2nc(COC(=O)C(C)NS(=O)(=O)c3ccc(C)cc3)cs2)cc1 (centres undefined),-7.54% (inactive)
7,COc1ccc(CN(Cc2ccco2)S(=O)(=O)c2ccc(S(=O)(=O)N3CCCC3)cc2)cc1,-30.2% (inactive)
8,Cc1ccc(C)c(N2CCN(C(=O)CCCn3c(=O)c4cccn4c4cccnc43)CC2)c1,-17.6% (inactive)
9,Cc1cccc(CS(=O)(=O)c2ncc(Cl)c(C(=O)Nc3ccc(F)cc3)n2)c1,77% (active)
10,Cc1ccc(OCCCC(=O)N2CCOCC2)c(C)c1,-41.6% (inactive)
11,CCCC(=O)Nc1ccc(C(=O)NCCCn2ccnc2)cc1,-38.4% (inactive)
12,CC1CN(C(=O)CCC(=O)NCCCN2CCC(Cc3ccccc3)CC2)c2cc(Cl)ccc2O1 (centres undefined),-12.8% (inactive)
13,CC1(C(=O)O)CCN1C(=O)/C=C/c1ccccc1 (centres undefined),4.71% (inactive)
14,CCCCCc1c(-c2ccc(OC)c(OC)c2)ncn1CCc1ccccc1OC,62.6% (active)
15,COc1cccc(OC)c1C(=O)Nc1ccc(Cc2ccncc2)cc1,-17.4% (inactive)
16,CC(C)CNC(=O)C1(C)CCCN1C(=O)CSc1ccccc1 (centres undefined),24.6% (inactive)
17,Cc1ccnc(SCCn2c(N(C)Cc3ccccc3)nc3c2c(=O)n(C)c(=O)n3C)n1,-11.8% (inactive)
18,CC(=O)Nc1cccc(-c2cc(NC(C)=O)c3ncc(-c4ccccc4)n3c2)c1,89.2% (active)
19,O=S1(=O)CSCS(=O)(=O)C1,-11.8% (inactive)
20,S=C(NCc1ccco1)Nc1ccc2c(c1)OCCO2,2.21% (inactive)
21,C=CCn1nc(C(=O)OCC)cc1-c1sc(NC(=O)c2ccccc2)nc1C,32.2% (inactive)
22,NS(=O)(=O)c1cc(C(=O)NCCOc2ccccc2)c(Cl)cc1Cl,3.06% (inactive)
23,OC[C@@H]1CN(Cc2ccc(F)cc2)C[C@H](n2cnc3c(NC4CCCC4)ncnc32)O1,0.72% (inactive)

row,SMILES,inhibition
1,CCOC(=O)c1c(C2CC2)csc1NC(=O)CSCc1c(C)noc1C,-9.7% (inactive)
2,O=C(Nc1ccncc1)c1c(F)cccc1F,66.7% (active)
3,CN(C)C(=O)c1cccc(-c2cnc3sc(NCc4ccc5c(c4)OCO5)nn23)c1,81.9% (active)
4,COCCNC(=S)N1CCC(NC(=O)C23CC4CC(CC(C4)C2)C3)CC1,15.9% (inactive)
5,CCCS(=O)(=O)NC(=O)C1(C)CCCN(C(=O)c2cccs2)C1 (centres undefined),-4% (inactive)
6,Cc1cc(C)n2c(Nc3c(C)cccc3C)c(CCc3ccccc3)nc2n1,-5.1% (inactive)
7,COC(=O)c1c(C)[nH]c(C(=O)/C=C/c2ccc(Cl)cc2)c1C,-23.7% (inactive)
8,O=C(Nc1ccc2c(c1)OCCO2)C(C1CC1)N1CCC(Cc2ccccc2)CC1 (centres undefined),-6.47% (inactive)
9,Cc1ccc(S(=O)(=O)CCC(=O)Nc2nnc(CC(C)C)s2)cc1,-1.46% (inactive)
10,CCOC(=O)C1CCCN(C(=O)C2CCN(S(=O)(=O)c3ccc(Cl)c(C(F)(F)F)c3)CC2)C1 (centres undefined),-2.02% (inactive)
11,CC(=O)N1CCN(S(=O)(=O)c2cccc(C(=O)NC3CCC(C)CC3)c2)CC1 (centres undefined),3.88% (inactive)
12,O=c1c2c(nc3nc[nH]n13)CCC2,1.33% (inactive)
13,O=C(NC(Nc1nc2ccc([N+](=O)[O-])cc2s1)(C(F)(F)F)C(F)(F)F)c1ccccc1,57.6% (active)
14,CSc1nc(-c2ccccc2)nc(C(Cl)Cl)n1,65.2% (active)
15,Cc1ccc2cc(C)c(N3CCN(c4ccc(F)cc4)CC3)nc2c1,8.39% (inactive)
16,CCN1/C(=C\c2ccc3ccccc3[n+]2CC)Sc2cc(C)ccc21,57.2% (active)
17,O=C(NN=Cc1ccc2c(c1)CCC2)c1ccccc1O,-39.1% (inactive)
18,CNC(=O)C1CCN(S(=O)(=O)c2c(C)noc2/C=C/c2cccc(C)c2)CC1,-21.5% (inactive)
19,CC(C)Cn1c(SCC(=O)Nc2ccc(Cl)cc2F)nc(O)cc1=O,0.05% (inactive)
20,Cc1cccc(CN2CCC(CNC(=O)Nc3ccc(F)c(Cl)c3)CC2)c1,10.9% (inactive)
21,CSc1ccccc1C(=O)Nc1cccc(C(C)=O)c1,0.31% (inactive)
22,CCOC(=O)CN(C)S(=O)(=O)c1ccc(-c2cc(C(=O)OC)sc2C(F)(F)F)cc1,0.95% (inactive)
23,COc1ccc2[nH]c3c(c2c1)CCN1C(=O)C(CC(=O)NCCCN(C)C)C[C@H](C(=O)N2CCOCC2)[C@@]31CCC1CCCC1 (some centres undefined),-4.84% (inactive)

row,SMILES,inhibition
1,C/C(=N/NC(=O)CCc1ccccc1)c1ccco1,-10.4% (inactive)
2,CCOC(=O)[C@]12CCC=C1N(CCC1=CCCCC1)C(=O)[C@H](CC(=O)NCc1ccc(C)o1)C2,5.47% (inactive)
3,CCOC(=O)C1(CC2CCCCO2)CCN(Cc2nc(-c3cccs3)oc2C)CC1 (centres undefined),-0.53% (inactive)
4,C=CCN(CC=C)S(=O)(=O)c1ccc(C(=O)Nc2nc3c(s2)CCc2ccccc2-3)cc1,-34.3% (inactive)
5,CCOc1ccc(CN2CCNC(=O)C2CC(=O)NCCCC2CCCC2)cc1 (centres undefined),7.15% (inactive)
6,CCCCC[C@H](C)N1C[C@@H](COCc2ccccc2)Oc2cc(N3CCC[C@@H]3CO)ccc2S1(=O)=O,9.1% (inactive)
7,Cc1ccc(-c2csc(NC3OC(=O)c4ccccc43)n2)cc1 (centres undefined),85.8% (active)
8,COC(=O)c1cc(NC2c3ccccc3C(=O)N2c2ccc(Cl)cn2)cc(C(=O)OC)c1 (centres undefined),-15.2% (inactive)
9,CN1CCN(S(=O)(=O)c2ccc(N3CCN(S(=O)(=O)c4cccs4)CC3)nc2)CC1,-14.8% (inactive)
10,O=C(OCc1ccccc1F)c1ccc2c(c1)OCCO2,-12.5% (inactive)
11,COCc1cc(=O)[nH]c2cc(NC(=O)C(F)(F)F)c(C)cc12,6.5% (inactive)
12,COc1cc2[nH]c(=S)n(CCN3CCCCC3C)c(=O)c2cc1OC (centres undefined),77.3% (active)
13,COc1ccc(-c2nn(C)c(=O)c3ccccc23)cc1CNC(=O)C1CCCCC1,-37.6% (inactive)
14,CCn1c(N)c(Br)c(=O)[nH]c1=O,9.55% (inactive)
15,COc1cccc(-n2c(SCC(=O)NC3CCS(=O)(=O)C3)nc3ccccc3c2=O)c1 (centres undefined),6.23% (inactive)
16,O=C(CN1C(=O)NC(Cc2c[nH]c3ccccc23)C1=O)Nc1ccccc1C(F)(F)F (centres undefined),29.8% (inactive)
17,O=C(NCCOc1ccccc1)c1ccccc1,54.9% (active)
18,CCCc1nc2c3ccccc3ccn2c1Cc1ccccc1C(F)(F)F,8.3% (inactive)
19,C[N+](C)(C)CCNC(=O)c1c[nH]c2ccccc12,-3.99% (inactive)
20,CN(C)N=Nc1ccc2nc[nH]c2c1,-9.3% (inactive)
21,CCc1nc2ccc(C(=O)Nc3cc(-c4ccccc4)ccc3OC)cn2c1N(CC)CC(=O)N(C)C,9.07% (inactive)
22,Cc1nc(-c2ccc(NC(=O)c3cccs3)cc2)cs1,69% (active)
23,Cc1ccc(-c2nc3c(Cl)cc(C(F)(F)F)cn3c2Cc2cccc(Cl)c2)cc1,25.6% (inactive)

row,SMILES,inhibition
1,CCN(CC)C(=O)CC1(c2ccccc2OC)CCOC(C(C)C)C1 (centres undefined),-4.31% (inactive)
2,C[C@H]1COc2cc(N3CCSCC3)ccc2S(=O)(=O)N1,-13.1% (inactive)
3,CCOc1ccc(C(=O)NC(=S)Nc2ccc(NC(=O)C(C)C)cc2)cc1[N+](=O)[O-],3.3% (inactive)
4,O=C(/C(=C/c1cccc(Cl)c1)c1nc2ccccc2[nH]1)c1ccccc1,72.2% (active)
5,COc1cccc2c(C)c(C(=O)O)[nH]c12,74.4% (active)
6,O=C(Nc1ccccc1C(=O)N1CCOCC1)c1ccc(Cl)cc1,-5.43% (inactive)
7,CCCCCc1ccc(-c2ccc(OCC)cc2)nc1,-9.17% (inactive)
8,Cc1ccc(-c2c[n+](=O)c3c(n2[O-])CCC3)cc1,-2.42% (inactive)
9,Cc1cc(C(=O)N2CCN(c3ccccn3)CC2)c(C)o1,-12.8% (inactive)
10,CC(Nc1nc(C(F)(F)F)nc2ccccc12)c1cccs1 (centres undefined),60.9% (active)
11,CCOCCCNC(=O)C(NC(=O)CNC(=O)c1ccccc1)c1ccc(OC)cc1 (centres undefined),-12.7% (inactive)
12,Cc1ccc([C@H]2C[C@H](O)[C@@H](n3cc(COC(=O)c4ccccc4)nn3)CN2C(=O)C2CCCCC2)cc1,21% (inactive)
13,CSc1ccc(/C=C2\NC(=O)NC2=O)cc1,-11.1% (inactive)
14,Cc1ccc(NC(=O)Nc2nnc(-c3ccncc3)s2)cc1,54.9% (active)
15,COCCN(C(=O)C(C)N1C(=O)c2ccccc2C1=O)c1c(N)n(CC(C)C)c(=O)[nH]c1=O (centres undefined),2.19% (inactive)
16,CCCSC(=S)NC1CCS(=O)(=O)C1 (centres undefined),78.9% (active)
17,O=C(c1ccc(Oc2ccc(Cl)cc2)c([N+](=O)[O-])c1)N1CCCC1,-4.37% (inactive)
18,COc1ccc(OC)c(C(=O)NC2CCCc3c2cnn3-c2cc(C)cc(C)c2)c1 (centres undefined),-50.2% (inactive)
19,O=C(OCC(=O)N1CCOCC1)c1ccc(N2CCOCC2)c([N+](=O)[O-])c1,-16.3% (inactive)
20,COc1ccc(C)cc1S(=O)(=O)N(CC(=O)Nc1cccc([N+](=O)[O-])c1)c1ccc(C)cc1,61.9% (active)

# Source: PubChem BioAssay AID1159606 (Sanford-Burnham Center for Chemical Genomics, 2016)
